Screening data from PubChem.
The list is not random: actives were taken first. Their share in the collection is about 3.8%.
TGFb SMAD3 inh – TGF-b pathway inhibition; HepG2 CAGA-GFP TGF-b/SMAD3 reporter, GFP fluorescence, 18 h; TGF-beta stimulated, 500 pg/mL final; Potency, µM (series often up to 46.1 µM), usual class: inhibitors; 410,000 compounds, 1.2% hits; AID 588855; also: nearly all actives have a fitted effect of over 65% in size
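HEPG2 CAGA-GFP reporter cells (1000/well, DMEM with 1% FBS) received compounds, then recombinant TGF-beta at 500 pg/mL final for 18 hours at 37 degrees C. Per-cell GFP summed per well was normalised to unstimulated and stimulated DMSO controls before curve fitting.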
ATXN2 expr inh – ATXN2 expression inhibition; HEK-293 ATXN2-luciferase reporter, luminescence, 24 h; Potency, µM (top dose mostly 57 µM), actives largely listed as inhibitors; AID 1745845; 360,000 compounds, 0.72% hits; also: nearly all actives have a fitted effect of over 55% in size
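ATXN2-luciferase reporter cells (luciferase flanked by upstream and downstream ATXN2 gene portions) were treated 24 h at 37 °C with compounds at up to 57 uM. SteadyGlo luminescence gave expression; GF-AFC fluorescence gave viability.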
ATXN viability – viability counter-screen for ATXN expression inhibitors; S2 cells (HEK-293 line with an ATXN2-luciferase reporter) viability, CellTiter-Fluor protease fluorescence, 24 h; Potency, µM (top dose mostly 56.7 µM), actives largely listed as cytotoxic; 400,000 compounds, 0.49% hits; AID 651635; also: nearly all actives have a fitted effect of over 40% in size
A549 tox – A549 cytotoxicity, counter-screen for Nrf2 inhibitors. A549 ARE-Fluc cells, CellTiter-Fluor viability, 18-24 h. Potency, µM (series often up to 46 µM), hits mostly inhibitors. 390,000 compounds, 0.16% hits. AID 504648
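A549 ARE-Fluc cells in 5% FBS OPTI-MEM, 5000 cells/well, rested 2 h then exposed to compounds in concentration-response for 18-24 h at 37 °C. Viability by CellTiter-Fluor fluorescence (Ex 405/Em 525) after 30 min; luciferase luminescence (BugLite, 15 min, RT) read afterwards.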
Nrf2 inh – blocks Nrf2 signaling | Potency, µM (titrated, usually from 46 µM), actives largely listed as inhibitors | 360,000 compounds, 2.1% hits | A549 ARE-Fluc reporter, luciferase luminescence, 18-24 h; also: nearly all actives have a fitted effect of over 60% in size
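Reporter: ARE-Fluc in A549. Exposure: 18-24 h, 37 °C, 5% CO2, 5% FBS OPTI-MEM. Readouts: fluorescent cytotoxicity (CellTiter-Fluor), then luminescent Nrf2 signal after BugLite.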
HepG2 tox-1 – counter-screen for TGF-b inhibitors: cytotoxicity in HepG2 cells | Potency, µM (series often up to 46.1 µM), most hits filed as cytotoxic | 410,000 compounds, 0.76% hits | HepG2 CAGA-GFP viability, ATP luminescence, 18 h
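HepG2 CAGA-GFP cells (1000/well, DMEM with 1% FBS) received compound, then TGF-beta at 500 pg/mL final, and were incubated 18 hours at 37 degrees C. Viability was read by CellTiter-Glo luminescence. Media-only wells were set as complete cell-killing and DMSO as no toxicity.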
TGFb confirm – confirmation of TGF-b signaling inhibitors in HepG2 reporter cells. shares compounds with TGFb SMAD3 inh. HepG2 CAGA-GFP TGF-b reporter, GFP fluorescence, 18 h; cells stimulated with TGF-beta, 500 pg/mL. Potency, µM (doses to about 46.1 µM), most hits filed as inhibitors. 1,600 compounds, 63% hits; also: nearly all actives have a fitted effect of over 65% in size
HepG2 tox-2 – toxic to HepG2 cells in TGF-b counterscreen; shares compounds with TGFb SMAD3 inh; HepG2 CAGA-GFP viability, ATP luminescence, 18 h; cells stimulated with TGF-beta, 500 pg/mL; Potency, µM (titrated, usually from 46.1 µM), hits mostly inhibitors; 1,600 compounds, 27% hits; also: nearly all actives have a fitted effect of over 70% in size
CCL64 TGFb inh – orthogonal confirmation of TGF-b inhibitors in CCL64 cells | shares compounds with TGFb SMAD3 inh | CCL64 CAGA-GFP reporter, TGF-b stimulated, GFP fluorescence, 18 h | Potency, µM (doses to about 46.1 µM), actives largely listed as inhibitors | 1,600 compounds, 41% hits | AID 720536; also: nearly all actives have a fitted effect of over 65% in size
COP TGFb inh – TGF-b inhibition validated with COP promoter; shares compounds with TGFb SMAD3 inh; HepG2 COP-GFP TGF-b reporter, GFP fluorescence, 18 h; cells stimulated by added recombinant TGF-beta; Potency, µM (highest dose often 46.1 µM), hits mostly inhibitors; 1,600 compounds, 3% hits; AID 720537; also: nearly all actives have a fitted effect of over 70% in size
Hits are given with their value. Calls follow the shape of the dose curve; as a rule, active = well fitted curve in the direction sought with a large enough effect; inconclusive = small, poorly fitted or top-dose-only effect, or another doubt; inactive = no such curve, though single readings can be large; an effect the other way counts as inactive or inconclusive.

`CCCCN(CC)C(=O)C1CCCN(c2ncnc3c2nc2n3CCCCC2)C1` (stereo not given) gave TGFb SMAD3 inh inactive, ATXN2 expr inh inactive, ATXN viability inactive, A549 tox inactive, Nrf2 inh inactive and HepG2 tox-1 inactive.
`Cc1ccc(OCCCC(=O)Nc2ccc(Cl)c(S(=O)(=O)N3CCOCC3)c2)cc1` gave TGFb SMAD3 inh 8.91µM, ATXN2 expr inh inactive, ATXN viability inactive, A549 tox inactive, Nrf2 inh inconclusive, HepG2 tox-1 inactive, TGFb confirm inconclusive, HepG2 tox-2 inconclusive, CCL64 TGFb inh inactive and COP TGFb inh inactive.
CCC(C)(C)C1CCc2[nH]nc(C(=O)NCCN3CCOCC3)c2C1 (stereo not given) was read as TGFb SMAD3 inh inconclusive, ATXN2 expr inh inactive, ATXN viability inactive, A549 tox inactive, Nrf2 inh inactive and HepG2 tox-1 inactive.
Screening OCC1OC(n2ccc3c2ncn2ncnc32)C(O)C1O (stereo not given) returned TGFb SMAD3 inh 5µM, ATXN viability inactive, HepG2 tox-1 inactive, TGFb confirm 1.8µM, HepG2 tox-2 0.52µM, CCL64 TGFb inh inactive and COP TGFb inh inactive.
`O=S(=O)(NCC(Nc1ccccc1)c1ccccc1)c1ccc(Cl)cc1` (stereo not given) gave TGFb SMAD3 inh 10µM, ATXN2 expr inh inconclusive, ATXN viability inconclusive, A549 tox inconclusive, Nrf2 inh inconclusive, HepG2 tox-1 inactive, TGFb confirm inconclusive, HepG2 tox-2 inactive, CCL64 TGFb inh inactive and COP TGFb inh inactive.
`CCOC(=O)c1c(NC(=O)c2ccc(N3C(=O)[C@@H]4[C@H](C3=O)[C@H]3C=C[C@@H]4C3)cc2)sc2c1CCCC2` gave TGFb SMAD3 inh inactive, ATXN viability inactive, A549 tox inactive, Nrf2 inh inconclusive and HepG2 tox-1 inactive.
CC1Sc2ccc(S(=O)(=O)CCC(=O)N3CCN(c4cccc(Cl)c4)CC3)cc2NC1=O (stereo not given) was read as TGFb SMAD3 inh 15.8µM, ATXN2 expr inh inconclusive, ATXN viability inactive, A549 tox inconclusive, Nrf2 inh 16.4µM, HepG2 tox-1 inactive, TGFb confirm 18.4µM, HepG2 tox-2 inconclusive, CCL64 TGFb inh inconclusive and COP TGFb inh inactive.
CCOC(=O)CN(c1cc([N+](=O)[O-])ccc1OC)S(C)(=O)=O was read as TGFb SMAD3 inh inactive, ATXN2 expr inh inactive, ATXN viability inactive, A549 tox inactive, Nrf2 inh inactive and HepG2 tox-1 inactive.
Screening O=C(CSc1nnc(CCc2ccccc2)n1-c1ccc(Cl)cc1)NCc1ccccc1 returned TGFb SMAD3 inh 11µM, ATXN2 expr inh inactive, ATXN viability inactive, A549 tox inactive, Nrf2 inh inactive, HepG2 tox-1 inactive, TGFb confirm inconclusive, HepG2 tox-2 inactive, CCL64 TGFb inh inconclusive and COP TGFb inh inactive.
COc1ccc(-c2cc(C(C)=O)c(C)n2CCC(=O)Nc2ccc(C)c(Cl)c2)cc1 was read as TGFb SMAD3 inh inactive, A549 tox inactive and HepG2 tox-1 inactive.
O=C(Nc1ccc2oc(-c3ccncc3)nc2c1)c1ccc([N+](=O)[O-])o1 was read as TGFb SMAD3 inh 5.62µM, ATXN2 expr inh inactive, ATXN viability inconclusive, A549 tox inactive, Nrf2 inh inactive, HepG2 tox-1 inactive, TGFb confirm 6.51µM, HepG2 tox-2 inconclusive, CCL64 TGFb inh inconclusive and COP TGFb inh inactive.
`COCCN(C(=O)COC(=O)C1CCC(C(C)(C)C)CC1)c1c(N)n(Cc2ccccc2)c(=O)[nH]c1=O` (stereo not given) gave TGFb SMAD3 inh inactive, ATXN2 expr inh inconclusive, ATXN viability inconclusive, A549 tox inactive, Nrf2 inh inconclusive and HepG2 tox-1 inactive.
For CCn1c(C(=O)N2CCCC(C(=O)NCCc3ccc(C)cc3)C2)cc2sccc21 (stereo not given) the results were TGFb SMAD3 inh 13µM, ATXN2 expr inh inconclusive, ATXN viability inconclusive, A549 tox inactive, Nrf2 inh inconclusive, HepG2 tox-1 inactive, TGFb confirm inconclusive, HepG2 tox-2 inactive, CCL64 TGFb inh inactive and COP TGFb inh inactive.
For COc1ccc(-c2noc(N3CCC(C(=O)N4CCN(c5ccccc5OC)CC4)CC3)n2)cc1 the results were TGFb SMAD3 inh inconclusive, A549 tox inactive and HepG2 tox-1 inactive.
For COCCOC(=O)C1=C(C)NC(C)=C(C(=O)OC(C)C)C1c1cccc([N+](=O)[O-])c1 (stereo not given) the results were TGFb SMAD3 inh inactive, ATXN2 expr inh inconclusive, ATXN viability inconclusive, A549 tox inactive, Nrf2 inh inactive and HepG2 tox-1 inactive.
Screening CCCCC[C@H](C)N1C[C@@H](COCc2ccccc2)Oc2cc(N3CCC[C@@H]3COC)ccc2S1(=O)=O returned ATXN2 expr inh inactive and ATXN viability inactive.
`O=C(NCc1ccccc1Cl)C(=O)NCC1OCCN1S(=O)(=O)c1cccs1` (stereo not given) gave TGFb SMAD3 inh inconclusive, ATXN2 expr inh inactive, ATXN viability inactive, A549 tox inactive, Nrf2 inh inactive and HepG2 tox-1 inactive.
Screening Cc1ccc(C#N)c(SCc2ccccc2F)n1 returned TGFb SMAD3 inh inactive, ATXN2 expr inh inactive, ATXN viability inactive, A549 tox inactive, Nrf2 inh inactive and HepG2 tox-1 inactive.
`CCOC1=CC2=C(C(=O)C(Cl)=CC2=O)[C@@H]2CN(S(=O)(=O)c3ccc(C)cc3)[C@@H](c3ccccc3)[C@H]12` gave TGFb SMAD3 inh 11µM, ATXN2 expr inh inconclusive, ATXN viability inconclusive, HepG2 tox-1 inactive, TGFb confirm 4.1µM, HepG2 tox-2 inconclusive, CCL64 TGFb inh 5.2µM and COP TGFb inh inactive.
